# Screening data as filed in PubChem.
# The list is not random: actives were taken first. Their share in the collection is about 6.2%.
# AI-2 QS modul = Vibrio harveyi AI-2 quorum sensing modulators, primary screen, JMH597 strain, luminescence/OD600 ratio; activity change, % at 7.5 µM; 300,000 compounds, 0.4% hits; Vibrio harveyi JMH597 AI-2 luminescence/OD600 ratio, 9 h; hits give low values; strain lacks LuxN and CqsS sensors; 0 = neutral-control median; in the data active means activity change below about -75%, passing the limit was not always enough; inconclusive means no clear call, values can overlap the other calls;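 further: luminescence divided by OD600 gain over 9 h not by final OD600 alone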
# NTR1 ag = agonists of human NTR1, primary screen, imaging, U2OS cells, beta-arrestin-GFP, high content; Neurotensin receptor type 1 (Homo sapiens), P30989; NTR1-U2OS beta-arrestin-GFP spot imaging, agonist mode; activation, % at 20 µM; 330,000 compounds, 0.17% hits;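 active means activation at or above 40% of the spot to cytoplasm intensity ratio, with at least 20 cells analyzed; inconclusive means wells under 20 cells, flagged as cytotoxic or low count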;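 further: 0% = DMSO without peptide and 100% = 100 nM NTR1 peptide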
# Target sequence (P30989 whole entry, looked up): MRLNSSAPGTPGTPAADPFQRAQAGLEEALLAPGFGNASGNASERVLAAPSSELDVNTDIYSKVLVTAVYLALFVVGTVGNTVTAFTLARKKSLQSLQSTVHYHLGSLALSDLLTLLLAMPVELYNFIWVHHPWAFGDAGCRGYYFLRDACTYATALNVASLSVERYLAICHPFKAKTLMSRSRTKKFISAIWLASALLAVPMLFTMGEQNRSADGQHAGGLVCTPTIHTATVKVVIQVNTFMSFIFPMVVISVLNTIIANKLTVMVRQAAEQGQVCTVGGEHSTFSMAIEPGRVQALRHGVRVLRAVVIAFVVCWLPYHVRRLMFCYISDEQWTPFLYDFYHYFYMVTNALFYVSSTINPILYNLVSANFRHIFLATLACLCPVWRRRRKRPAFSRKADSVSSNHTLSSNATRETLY
# AHR activator = AHR activators, primary screen, cell-based, luminescence, luciferase reporter, human | 320,000 compounds, 2.5% hits | AHR-responsive luciferase reporter cells | Aryl hydrocarbon receptor (Homo sapiens), P35869 | activation, % at 5 µM; in the data active means activation above about 47%;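 further: 0% = vehicle wells and 100% = reference agonist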
# GRIN3A LBD mod = binders of NR3A ligand-binding domain, primary screen, biophysical, differential scanning fluorimetry, uHTS; Glutamate receptor ionotropic, NMDA 3A (GRIN3A) ligand-binding domain; Tm shift relative to glycine control, % at 25 µM; AID 1259313, 2017; NR3A LBD differential scanning fluorimetry, Tm shift; 0% = protein alone, 100% = glycine-bound protein; 340,000 compounds, 2.5% hits;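 active means melting temperature shift of at least 10% of the positive control shift, at one fixed dose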
# Cardio protect = cardioprotection against H2O2-induced cell death, primary screen, uHTS, H9c2 cells, ATPLite luminescence. protection from H2O2 cell death, % at 20 µM. H9c2 cardiomyocytes, H2O2 injury protection, 2 h. 360,000 compounds, 0.63% hits;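 active means compounds giving at least 50% protection of heart cells from peroxide-induced death in the single-dose screen, raw or plate-pattern-corrected value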;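 further: 0% = DMSO wells with peroxide and 100% = DMSO wells without peroxide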
# SUMO Mot1 rescue = yeast Mot1-301 growth rescue at high temperature, primary screen, SUMOylation pathway inhibitor project, S. cerevisiae, ATP luminescence, 38.5C. S. cerevisiae Mot1-301 growth rescue; percent above DMSO median, 100 means doubled. growth rescue, % at 18.8 µM. 320,000 compounds, 1% hits;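 active means every valid replicate shows activation above 250% relative to neutral control wells; inactive means the rest, any valid replicate at or below 250%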;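 further: OY570 slx delta 5 strain wells were the positive control but not used for scaling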
# Starred values were filed as active, the others as inactive; u = inconclusive; x = not tested or not shown.
SMILES,AI-2 QS modul,NTR1 ag,AHR activator,GRIN3A LBD mod,Cardio protect,SUMO Mot1 rescue
Cc1cc(OCC(=O)C(C)(C)C)c2c(-c3ccccc3)cc(=O)oc2c1,19,7,0,0,2,297*
Cc1ccc(C(=O)NCC(=O)OCC(=O)c2ccc(Br)s2)cc1,16,0,1,-2,-8,-9
CCC1(CC)CNC(=O)NC1,x,x,x,-1,5,x
O=C(COC(=O)c1ccc[nH]c1=O)NCC12CC3CC(CC(C3)C1)C2,x,2,3,-2,9,x
COc1cccc(N2CCN(S(=O)(=O)c3c(C)[nH]c(C)c3C(=O)N3CCCC3)CC2)c1,20,0,19,-1,-2,17
Cc1ccc(OCC(=O)Sc2ccc(C)cc2)cc1,17,0,-4,15*,18,-1
Cc1ccc(-c2csc(NC(=S)NC(=O)c3ccco3)n2)cc1,35,8,7,20*,-2,-9
O=C(O)CCCNc1c(C(=O)Nc2ccc(Cl)cc2)cc([N+](=O)[O-])cc1[N+](=O)[O-],28,0,56*,-1,-5,-11
O=C(Cn1cc(COc2c(F)c(F)cc(F)c2F)nn1)c1ccc(O)cc1,x,x,x,-1,4,x
COc1ccc(C(N)c2csc(Nc3ccc(S(C)(=O)=O)cc3)n2)cc1 (stereo unspecified),x,x,x,x,8,x
Cc1ccc(C(=O)NCCNC(=O)COc2ccc(C)c(C)c2)cn1,26,2,-3,1,2,-10
CCCCNC(=O)C1(C)CCCCN1C(=O)c1ccc(C)c(F)c1 (stereo unspecified),x,x,x,x,-1,x
Cc1sc2ncn(CC(=O)NCC(=O)N3CCN(c4ccc(F)cc4)CC3)c(=O)c2c1C,14,0,1,-1,-3,-9
O=C1OC(c2ccccc2)=N/C1=C\C=C\c1ccco1,-6,0,2,20*,6,x
CC(=O)N(C(C)=O)n1c(/C=C/c2cccc([N+](=O)[O-])c2)nc2ccccc2c1=O,11,-1,19,0,8,-15
O=C(/C=C/c1ccc(F)cc1)NC(=S)Nc1ccccc1C(=O)NC1CCCCC1,14,0,-1,1,5,-8
CCCOc1ccc2c(c1)C(=NN=C(N)N)c1cc(OCCC)ccc1-2,32,80*,20,34*,-20,286*
O=C(NCCc1cccnc1)c1cc(COc2ccc(F)cc2F)on1,-76*,1,11,1,-1,18
CC1(C(=O)NS(=O)(=O)c2cccc(Cl)c2)CCN1C(=O)c1ccccc1CCc1ccccc1 (stereo unspecified),x,x,x,x,2,x
Oc1ccc(N=Cc2ccc(-c3cccs3)s2)cc1,33,2,1,27*,-10,1
O=C(CCc1nc2ccccc2c(=O)[nH]1)NCCN1C(=O)S/C(=C\c2ccc(OC(F)F)cc2)C1=O,x,x,x,0,69*,x
Cc1cnc(NC(=O)CSc2nc3ccccc3c(=O)[nH]2)s1,14,-2,26,-1,59*,-9
N#C/C(=C\c1ccc(OCCN2CCOCC2)cc1)C(=O)Nc1ccc(S(N)(=O)=O)cc1,19,-1,-2,0,20,-7
COc1ccc(/C(C)=N/Nc2ccc(C(=O)O)cc2)c(OC)c1,-58,5,-1,-3,-3,80
O=C(c1ccc(F)cc1Cl)N1CCN(S(=O)(=O)c2cccs2)CC1,7,1,-2,0,10,-4
SMILES,AI-2 QS modul,NTR1 ag,AHR activator,GRIN3A LBD mod,Cardio protect,SUMO Mot1 rescue
CCCCCCOc1ccc(OCC(O)CN2C(=O)NC(C)(C)C2=O)cc1 (stereo unspecified),20,1,4,14*,-8,-4
COc1ccc(NCc2nc3ccccc3n2C)cc1,25,-1,53*,-3,-12,-9
CCn1c2ccccc2c2cc(NC(=O)CC(C)=O)ccc21,11,-1,57*,5,-1,4
O=C(COC(=O)CNS(=O)(=O)c1cc(C(F)(F)F)ccc1Cl)NC1CC1,x,1,0,-1,17,131
O=C(Cn1nnc(-c2ccccc2NC(=O)c2ccco2)n1)Nc1ccccc1,3,25,2,3,-7,x
CN1C(=O)C2(OCC(C)([N+](=O)[O-])CO2)c2ccccc21 (stereo unspecified),3,x,1,0,-5,-15
CC(C)NC(=O)c1cc(-n2cnnc2)ccc1Cl,-2,1,1,11*,0,2
CCc1cccc(NC(=O)CCNS(=O)(=O)c2cc(Br)cnc2N)c1,17,2,7,13*,-1,-12
CC(C)c1ccc(OCC(=O)NNC(=O)c2cnccn2)cc1,-83*,0,0,0,17,-38
CC[C@@H]1CC=C[C@H]2[C@H]1C(=O)N(Cc1ccccc1)[C@H]2c1ccc(C(F)(F)F)cc1,0,5,2,12*,-5,21
COc1ccc(COC(=O)Nc2cc3c(C(F)(F)F)nn(C)c3s2)cc1,-77*,-3,1,-1,-8,x
CCCC(=O)Nc1nc2ccc(C(=O)OCC)cc2s1,18,2,6,-1,-12,-10
Cc1csc(Nc2nc(N)c(C(=O)Nc3cc(Cl)ccc3F)o2)n1,-11,1,-1,22*,-7,70
CS(=O)(=O)Nc1ccc2c(c1)[C@H]1C[C@H](CC(=O)NCc3cccc(F)c3)O[C@@H](CO)[C@H]1O2,x,x,x,x,-11,x
COc1ccc(Nc2ccc(Nc3ccc(OC)cc3)nn2)cc1,-1,0,16,27*,-5,5
C(=N\Nc1nc(-c2ccccc2)cs1)/c1cccs1,-6,1,60*,-8,-3,-6
CCCCNC(=S)NNC(=O)C12CC3CC(CC(C3)C1)C2,15,0,0,-10,18,-10
CCC(=O)Oc1ccc(C(=O)Nc2ccc([N+](=O)[O-])cc2)cc1,12,1,5,6,-13,-12
Cn1nc(C(=O)Nc2ccc(Br)cc2)cc1C(=O)Nc1ccc(Br)cc1,27,-1,65*,3,6,7
CCCC1C2C(=O)N(c3ccccc3OC)C(=O)C2ON1c1ccccc1 (stereo unspecified),-3,0,1,20*,4,-11
Cc1ccc(S(=O)(=O)N2CCCCC2)cc1NC(=O)Nc1ccc(Cl)cc1Cl,30,10,8,14*,-14,0
